Screens deposited in PubChem BioAssay by National Center for Advancing Translational Sciences (NCATS).
PI5P4Ka inh – blocks human PI5P4K alpha kinase activity; max response, %; actives 1.2% (n = 330,000); PI5P4Kalpha enzyme, ADP-Glo luminescence, 60 min; hits give low values; P48426; active = max response of -50% or lower; inconclusive = between -30% and -50%; inactive = -30% or higher; also: value at the top dose of about 77 µM; % is scaled to controls: 0 for no effect and ±100 for the full control effect
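Controls without substrate or without enzyme flank wells where PI5P4Kalpha converts substrate using 5 microM ATP (final). Incubation lasts 60 minutes at room temperature; ADP formed is read by ADP-Glo luminescence.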
FEN1 inhibitor – blocks human flap endonuclease 1. AID 588795. actives 0.35% (n = 390,000). P39748. Recombinant FEN1 flap cleavage, fluorescence, 15 min. Potency, µM (titrated, usually from 114 µM), for inactives: at the highest dose activity change, negative = inhibition, most hits filed as inhibitors; also: potency is read from the fitted curve at half-maximal effect; % is scaled to controls: 0 for no effect and ±100 for the full control effect; nearly all actives have a fitted effect of over 65% in size
Target sequence (P39748 whole entry, looked up): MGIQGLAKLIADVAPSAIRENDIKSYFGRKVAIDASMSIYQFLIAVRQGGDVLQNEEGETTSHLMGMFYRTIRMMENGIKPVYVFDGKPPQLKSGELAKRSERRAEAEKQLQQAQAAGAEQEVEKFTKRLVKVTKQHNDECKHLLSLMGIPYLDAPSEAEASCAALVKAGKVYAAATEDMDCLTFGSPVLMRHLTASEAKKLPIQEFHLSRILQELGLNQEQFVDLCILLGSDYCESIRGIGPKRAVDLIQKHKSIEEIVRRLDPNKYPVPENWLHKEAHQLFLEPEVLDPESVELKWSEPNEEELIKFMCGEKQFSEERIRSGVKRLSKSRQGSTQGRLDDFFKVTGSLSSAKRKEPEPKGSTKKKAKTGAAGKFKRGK
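FEN1 at 10 nM preincubated with compounds 15 min at room temperature, then flap DNA substrate added at 50 nM final. Signal read at 0 and 15 min; concentration-response fitted with four-parameter Hill equation.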
WRN inhibitor – WRN helicase (human) inhibition | Q14191 | WRN helicase unwinding, fluorescent forked duplex, kinetic | Potency, µM (titrated, usually from 114 µM), for inactives: at the highest dose activity change, negative = inhibition, most hits filed as inhibitors | actives 0.46% (n = 360,000) | AID 651768; also: potency is read from the fitted curve at half-maximal effect; % is scaled to controls: 0 for no effect and ±100 for the full control effect; nearly all actives have a fitted effect of over 55% in size
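Kinetic fluorescence helicase assay: unwinding of a quenched forked DNA duplex (100 nM final) with 2 mM ATP final raises red fluorescence (525/598 nm). Compounds sat 15 min at room temperature with 20 nM WRN beforehand.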
PLK1 PBD inh – PLK1 (human) polo-box domain binding inhibition. Plk1 PBD binding of FITC phosphopeptide, fluorescence polarization. AID 720504. Potency, µM, without a hit: max response, negative = inhibition, hits mostly inhibitors. P53350. actives 2.8% (n = 360,000); also: potency is read from the fitted curve at half-maximal effect; series mostly up to about 57 µM; % is scaled to controls: 0 for no effect and ±100 for the full control effect; nearly all actives have a fitted effect of over 65% in size
VDR inh – inhibitors of human vitamin D receptor; P11473; VDR-SRC2-3 peptide fluorescence polarization, 2 h; Potency, µM, without a hit: max response, negative = inhibition, hits mostly inhibitors; actives 0.93% (n = 400,000); AID 504847; also: potency is read from the fitted curve at half-maximal effect; % is scaled to controls: 0 for no effect and ±100 for the full control effect
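Fluorescence polarization assay of small-molecule disruption of VDR binding to coregulator peptide SRC2-3. Compounds and controls pin-transferred, then read after 2 h incubation at ambient room temperature.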
TCR act – activators of T cell receptors; primary human leukocytes, anti-CD3, IL-2 HTRF, 48 h; Potency, µM (titrated, usually from 9.22 µM), inactives show at the top dose activation of IL-2 secretion, usual class: activators; 330,000 tested, under 10 active; also: % of control where 0% means no effect
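Compounds are tested in HTS on primary human leukocytes co-incubated with a-CD3 beads for 48 hr. IL-2 output is measured by time-resolved FRET.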
* marks the source's active call; other numbers are inactive results; ? = inconclusive; . = not tested or not shown; ! = not active in a repeat; [ ] = remark or other dose. Shown are actives, neighbours in structure and some others; about 3.7% of the full set was active somewhere. Unless noted, calls follow the shape of the dose curve; as a rule, active = well fitted curve in the direction sought with a large enough effect; inconclusive = small, poorly fitted or top-dose-only effect, or another doubt; inactive = no such curve, though single readings can be large; an effect the other way counts as inactive or inconclusive.

SMILES	PI5P4Ka inh	FEN1 inhibitor	WRN inhibitor	PLK1 PBD inh	VDR inh	TCR act
CCOc1ccc(C2CC(=O)Nc3nc(SCc4ccccc4C)[nH]c(=O)c32)cc1OC (configuration not stated)	.	-11%	.	.	-2%	.
CCC(=O)OCc1cnc(C)c2oc(=O)c(C(=O)Nc3ccc(CC)cc3)cc12	.	2%	.	.	-4%	.
CCOCCCn1c(SCC(=O)Nc2ccccc2OC)nc2c(oc3ccccc32)c1=O	.	-16%	.	.	-9%	.
Cn1cccc1/C=N/NC(=O)c1ccccn1	-12	1%	1%	24µM*	?	0%
Cc1onc(-c2c(F)cccc2Cl)c1C(=O)NCc1ccco1	1	8%	3%	-1%	2%	7%
Cc1nc2nc(-c3ccc(Cl)cc3)cn2nc1C	-9	1%	-17%	-5%	5%	-7%
Cc1cc(C)cc(N2CC(O)=C(c3nc4ccccc4c(=O)[nH]3)C2=N)c1	8	?	50µM*	0%	10%	1%
COc1ccc(NC(=O)c2c(NCc3ccc(C)o3)sc3c2CCCCC3)c(OC)c1	.	-15%	.	.	2%	.
Cc1ccc(C(=O)NN2C(=O)c3ccc(S(=O)(=O)c4ccc(C(=O)O)cc4)cc3C2=O)cc1	-13	-1%	-21%	21µM*	40µM*	-2%
CCn1cc(C(=O)N2CCN(c3ccc([N+](=O)[O-])cc3)CC2)c(=O)c2ccc(C)nc21	-1	-5%	1%	-6%	-2%	4%
CN1C(=O)C(=O)/C(=C(/O)c2ccc(Br)cc2)C1c1ccccc1F (configuration not stated)	-4	4%	1%	34µM*	0%	4%
CCOc1cc(/C=C2\C(=O)NN(c3ccccc3)C2=O)cc([N+](=O)[O-])c1O	-57*	?	?	17µM*	?	-1%
COCCCn1c(SCC(=O)Nc2sc3c(c2C#N)CCCC3)nnc1-c1ccncc1	?	-9%	-18%	27µM*	0%	7%[46.1 µM]
C=C1CCN(C(CC(C)C)C(=O)NCc2ccc(Cl)c(Cl)c2)S(=O)(=O)c2ccccc21 (configuration not stated)	.	-13%	.	.	-6%	.
COC(=O)c1sccc1S(=O)(=O)N(CC(=O)NCc1ccccc1)c1ccccc1	.	-1%	.	.	-7%	.
CCCCN1CC[C@H]2C=CC[C@@H](C(=O)NCc3cccnc3)[C@H]2C1=O	.	-4%	.	.	.	.
CN1N/C(=C\c2ccccc2)N=C2C(=O)N(C)C(=O)N=C21	.	?	.	.	50µM*	.
Cc1ccc(C)c(NC(=O)Cn2cc(C(=O)c3ccncc3)c(=O)c3cc(F)ccc32)c1	.	19%	.	.	14%	.
Oc1c(Br)cc(Br)cc1/C=N/N1CCN(Cc2ccccc2)CC1	5	-19%	-10%	-4%	9%	0%[46.1 µM]
CC(=O)c1cc(NC(=O)c2ccc(C)cc2)c(=O)oc1C	-9	-15%	-13%	11µM*	?	0%
CCOc1ccc(-c2cc3nc(C4CCN(C(=O)OC(C)(C)C)CC4)c(C(=O)Nc4cccc(Cl)c4C)cn3n2)cc1	.	-23%	.	.	-7%	.
CC(C)C(=O)NC(=S)Nc1sc2c(c1C(N)=O)CCCC2	-54*	-7%	?	19µM*	?	0%[46.1 µM]
COC(=O)Nc1sc2c(c1C(N)=O)CCCCCC2	?	-2%	-12%	13µM*	?	-7%
C=CCOC(=O)[C@H](O)[C@@H](O)C(=O)OCC=C	.	.	.	.	0%	.
Cc1ccc(NC(=O)CN2C(=O)NC(C)(c3ccc(Cl)cc3)C2=O)cc1 (configuration not stated)	11	-3%	-2%	-14%	6%	2%
SMILES	PI5P4Ka inh	FEN1 inhibitor	WRN inhibitor	PLK1 PBD inh	VDR inh	TCR act
COc1cccc(CNc2nc3ccccc3c3nc(-c4cccc(C)c4)nn23)c1	.	-16%	.	.	-8%	.
Oc1c(C(c2ccccc2Cl)N2CCC(O)CC2)sc2nc(-c3ccco3)nn12 (configuration not stated)	.	-3%	.	.	-8%	.
O=C(Oc1ccc(N2C(=O)CCC2=O)cc1)c1ccccc1Cl	-9	-7%	30%	-3%	-7%	0%[46.1 µM]
CN(C)c1ccc(-c2ccc(C3C4C=CCCC4(C)C(=O)N3Cc3ccccc3)c(F)c2)cc1 (configuration not stated)	.	3%	.	.	-12%	.
Nc1ccc(N2CCCCC2)c(S(=O)(=O)Nc2ccccc2Cl)c1	?	-26%	-12%	27µM*	-14%	6%
Cc1ccc(SCC(=O)Nc2ccc3oc(-c4cccc(C)c4)nc3c2)cc1	.	10%	.	.	-5%	.
COc1ccc(NC(=O)COc2ccc(-c3nn(C)c(=O)c4ccccc34)cc2)cc1	-10	-1%	-8%	24µM*	?	6%
CCn1nc(C)c(Br)c1C(=O)Sc1ccccc1Cl	24	-1%	-29%	13µM*	?	-1%
CC(C)(C)C(=O)c1sc2nc(-c3cccs3)cc(C(F)(F)F)c2c1N	.	11%	100µM*	-29%	?	4%
CN(C)c1ccc(NC(=O)c2cccc(C(=O)Nc3ccc(N(C)C)cc3)n2)cc1	-22	?	-28%	-21%	79µM*	3%[46.1 µM]
CCNC(=S)N1CCc2ccccc2C1	-1	10%	-1%	-13%	5%	-3%
O=C(NCC1CCCO1)c1cccc(N2CCCC2=O)c1 (configuration not stated)	-2	4%	5%	-6%	0%	-3%
COCC1=C(C(=O)OC(C)OC(=O)OC(C)C)N2C(=O)[C@@H](NC(=O)/C(=N\OC)c3csc(N)n3)[C@H]2SC1 (some centres not stated)	4	-17%	4%	-17%	-6%	2%
COC(=O)c1ccc(N/C(=N/S(=O)(=O)c2ccccc2)c2ccccc2)cc1	4	-1%	-25%	1%	-15%	3%[46.1 µM]
COc1ccc(OC)c(S(=O)(=O)CC(=O)c2cc3ccc(OC)cc3oc2=O)c1	-7	4%	5%	-3%	-9%	11%
CC1=C(C(=O)NCc2ccc(Cl)cc2)C2(CCCCCC2)OC1=O	.	2%	.	.	-8%	.
Cc1ccc(OC(=O)c2ccc3nc(C)sc3c2)cc1	-19	10%	-20%	19µM*	?	3%
O=C(CC12CC3CC(CC(C3)C1)C2)N/N=C/c1ccncc1	-5	1%	-30%	27µM*	?	-7%[46.1 µM]
C[N+]1(CC(=O)OCCCC2CCCCC2)CCCC1	-9	-3%	0%	30µM*	-22%	6%
CCN(CC)S(=O)(=O)c1ccc2oc(SCC(=O)Nc3cc(C)on3)nc2c1	-26	-4%	-21%	6µM*	?	9%
Cn1ccnc1Sc1cc(NCCCO)c([N+](=O)[O-])c2nonc12	-2	?	?	3µM*	20µM*	.
CC(=O)c1c(C)[nH]c(C(=O)CSc2nnc(-c3cccs3)n2Cc2ccccc2)c1C	.	-17%	-5%	17µM*	?	-2%
